VDR inh: vitamin D3 receptor (human) inhibition; VDR-SRC2-3 peptide fluorescence polarization, 2 h; 400,000 compounds, 0.93% hits; P11473; Potency, µM, inactives show max response, negative = inhibition, most hits filed as inhibitors; further: on the % scale 0 is the no-effect control and ±100 the full control effect
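After 23 nl compound addition and a short centrifugation, plates sat for 2 hours at ambient temperature; polarization of fluorescence then indicated loss of VDR binding to peptide SRC2-3.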
G9a inh: blocks human histone lysine methyltransferase G9a | G9a H3K9 monomethylation, AlphaScreen, 2 h | 350,000 compounds, 8.8% hits | AID 504332 | Q96KQ7 | Potency, µM (doses to about 102 µM), for inactives: at the highest dose activity, negative = inhibition, most hits filed as inhibitors; further: on the % scale 0 is the no-effect control and ±100 the full control effect; nearly all actives have a fitted effect of over 75% in size
Target sequence (Q96KQ7 913-1193 limits assumed): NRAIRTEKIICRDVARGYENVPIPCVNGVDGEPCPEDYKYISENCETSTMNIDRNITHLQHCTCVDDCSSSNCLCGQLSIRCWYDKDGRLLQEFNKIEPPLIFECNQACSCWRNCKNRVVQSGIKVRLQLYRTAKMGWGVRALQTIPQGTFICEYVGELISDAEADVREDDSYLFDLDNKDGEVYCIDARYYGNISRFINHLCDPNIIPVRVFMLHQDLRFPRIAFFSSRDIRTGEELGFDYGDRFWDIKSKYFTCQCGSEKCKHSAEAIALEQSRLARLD
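Readings reflect AlphaScreen signal from monomethyl-H3K9 antibody detection. HMT at 20 nM; substrate b-H3K9 500 nM; cofactor SAM 20 uM; 2 h RT reaction; compounds tested as titrations in qHTS with 15 min preincubation.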
ALOX12 inh: inhibitors of human 12S-lipoxygenase ALOX12 | purified 12hLO, xylenol orange hydroperoxide absorbance | Potency, µM (titrated, usually from 108 µM), inactives show at the highest dose activity change, negative = inhibition, hits mostly inhibitors | 580,000 compounds, 1.1% hits | P18054; further: on the % scale 0 is the no-effect control and ±100 the full control effect
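Hydroperoxide product was detected by ferrous iron/xylenol orange as the 573 to 405 nm absorbance ratio. Arachidonic acid at 40 uM (final) was turned over for 30 min at room temperature by 150 nM human 12hLO, pH 7.0 Hepes buffer, after 15 min compound preincubation.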
Sfp PPTase inh: blocks B. subtilis Sfp PPTase activity; Q9F4F7; Biochemical Sfp PPTase activity, qHTS; Potency, µM, for inactives: largest response in the series, negative = inhibition, most hits filed as inhibitors; 310,000 compounds, 3.5% hits;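 further: the enzyme is Sfp with the accession as filed and its product quenches rhodamine fluorescence; 0% = enzyme reaction without inhibitor and -100% = no enzyme wells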
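Compounds were incubated with enzyme (final 15 nM) for 15 min at room temperature before substrate addition started the reaction. Fluorescence at 525 nm excitation, 598 nm emission was recorded immediately and after 30 minutes.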
Glioma ERSR ind: inducers of ER stress response in human glioma cells; U87-MG GRP78 promoter luciferase reporter, 16 h; Potency, µM, inactives show at the highest dose activation, usual class: activators; 420,000 compounds, 0.02% hits; further: series mostly up to about 76 µM; % of control where 0% means no effect; nearly all actives have a fitted effect of over 35% in size
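Stably transfected U87-MG human glioma cells carrying a GRP78-based luminescent sensor were seeded at 1000 cells/well, pin-dosed with compounds and incubated 16 h. Luciferase reagent was then added, and end-point luminescence was read after 10 min at room temperature.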
Numbers without * were called inactive; ? = inconclusive; / = no result given; ! = not active in a repeat; [ ] = dose if it differs, or a comment. Many of the other results were omitted from the sample, so hits are more common in it than they were. The call rests on the fitted dose curve; in most records, active means well fitted curve in the direction sought with a large enough effect; inconclusive means small, poorly fitted or top-dose-only effect, or another doubt; inactive means no such curve, though single readings can be large; an effect the other way counts as inactive or inconclusive. Potency means the concentration at half of the fitted maximal effect.

SMILES	VDR inh	G9a inh	ALOX12 inh	Sfp PPTase inh	Glioma ERSR ind
CCCCc1c(C)nc2cc(-c3ccco3)[nH]n2c1=O	1%	?	?	5%	-2%
CC(C)C(=O)NC(C)c1ccc(Cl)cc1Cl (stereo unspecified)	/	/	-6%	/	/
CC(C)(C)C(=O)NC(=S)Nc1ccccc1N1CCCC1	-12%	40µM*	?	1%	-3%
CC1Cc2cc(/C(O)=C3/C(=O)C(=O)N(Cc4cccnc4)C3c3cccc(O)c3)ccc2O1 (stereo unspecified)	-1%	?	-23%	3%	5%
O=C(N/C(=C\c1ccc(-c2ccccc2)o1)C(=O)N1CCOCC1)c1ccccc1	8%	50µM*	-16%	-2%	0%
Cc1cc(C)c(S(=O)(=O)Nc2ccc(O)cc2)cc1C	-23%	54%[12.7 µM]	/	2%	0%
COc1cccc(CN2Cc3cc(NS(=O)(=O)c4ccccc4)ccc3OCC2=O)c1OC	/	/	10µM*	/	/
CCOC(=O)N1CCN(C(=O)c2ccc3c(c2)N(CC)CCS3)CC1	-16%	35µM*	?	50µM*	-2%
O=C(CCC(=O)N/N=C/c1ccc(Br)s1)NCc1ccccc1	-20%	6%[59 µM]	5%	12%	-3%
CCCc1ccc(-c2cc(C(=O)Nc3cccnc3)c3ccccc3n2)cc1	/	/	-12%	/	/
O=c1c2c(n(Cc3cccnc3)n1CCc1ccccc1)CN(CC1CCOC1)CC2 (stereo unspecified)	/	/	-8%[176 µM]	/	/
CC1=C(C(=O)OCc2ccc3c(c2)OCO3)C(c2c(F)cccc2Cl)CC(=O)N1 (stereo unspecified)	/	/	1%	/	/
CC/C(=N\NC(=S)Nc1cc(C)ccc1C)c1ccc(OC(F)F)cc1	3%	3.2µM*	32µM*	?	-3%
CCOC(=O)C1=C[C@]2(CC)CCCN3CCc4c(n1c1ccccc41)[C@@H]32	11%	22µM*!	?	-26%	-4%
CC1CCN(S(=O)(=O)c2ccc3nc(N4CCN(c5ccccc5)CC4)ccc3c2)CC1	-7%	21%	9%	9%	-4%

High-throughput results (PubChem)
